This is part of a sample that, as a whole, favours compounds with a hit. Of some 83,000 tested, about 20% had one in any assay.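 Single-dose data. Exposure time 48 hours. Values below 10 considered active.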 The source made the active and inactive calls.

The test has as its system HL-60(TB) leukemia. Put plainly: NCI-60 one-dose screen, 48 h (100 = growth as untreated, 0 = no growth, -100 = all killed). As to conditions: 10 µM unless noted.
For `Cn1c(C(=O)c2cccc3ccccc23)nc2ccccc21`, the growth is 3.94% (active). For `C=C(C)[C@@H]1CC[C@]2(C)[C@H](C=CC3=C4C[C@@](C)(CO)CC[C@]4(C)CC[C@]32C)[C@@]1(C)CCCN`, the growth was -58% (active).

Take `COc1cc(/C=C(/C)C[N+](=O)[O-])ccc1O`: the growth was 71.5% (inactive). To `Cc1cn(C)cn1` belongs 116% (inactive).

The values above are taken from PubChem BioAssay (NCI).
